Hits are enriched below; roughly 5% of the tested compounds scored in any of these assays.
AI-2 QS modul: Vibrio harveyi AI-2 quorum sensing modulators, primary screen, JMH597 strain, luminescence/OD600 ratio; Vibrio harveyi JMH597 AI-2 luminescence/OD600 ratio, 9 h; hits give low values; strain lacks LuxN and CqsS sensors; 0 = neutral-control median; activity change, % at 7.5 µM; 300,000 compounds, 0.4% hits; in the data active means activity change below about -75%, passing the limit was not always enough;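 further: luminescence divided by OD600 gain over 9 h not by final OD600 alone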
ALR H2O2 inh: inhibitors of human ALR sulfhydryl oxidase, primary screen, biochemical, H2O2 detection, HRP-luminol luminescence, single point | FAD-linked sulfhydryl oxidase ALR (Homo sapiens), P55789 | purified ALR, DTT oxidation | inhibition, % (test concentration not listed) | 290,000 compounds, 3.8% hits | AID 485317, 2010;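 active means mean replicate inhibition above about 79%, with every replicate also reaching it, limit read from the data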
CHT PAM: CHT positive allosteric modulators, primary screen, cell-based, membrane potential dye, choline EC20; CHT-expressing cells; hits give high values; LV-AA mutant CHT in HEK293 cells; High affinity choline transporter 1 (Homo sapiens), Q9GZV3; B-score at 10 µM; 310,000 compounds, 0.49% hits; AID 488977, 2010;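 active means initial fluorescence not abnormally high and integrated response B-score, plate-corrected, over 3 SD above library mean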
CHT inh: inhibitors of human choline transporter CHT; High affinity choline transporter 1 (Homo sapiens), Q9GZV3; CHT-expressing cells, membrane potential dye, choline response; hits give low values; B-score at 10 µM; 310,000 compounds, 0.86% hits; AID 488975, 2010;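 active means B-score over 3 SD under the library average, and starting fluorescence ratio not unusually high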;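 further: choline stimulus applied at its EC90 after an EC20 pre-addition; B-score computed on integrated fluorescence ratio after choline addition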
PREPL inh: PREPL enzyme inhibitors, primary screen, biochemical, fluorescence polarization. inhibition, % at 5.96 µM. Prolyl endopeptidase-like (Homo sapiens), Q4J6C6. recombinant PREPL, fluorescence polarization activity-based probe. 320,000 compounds, 0.68% hits. AID 2751, 2010; in the data active means inhibition above about 43%
Target sequence (Q4J6C6 whole entry, looked up): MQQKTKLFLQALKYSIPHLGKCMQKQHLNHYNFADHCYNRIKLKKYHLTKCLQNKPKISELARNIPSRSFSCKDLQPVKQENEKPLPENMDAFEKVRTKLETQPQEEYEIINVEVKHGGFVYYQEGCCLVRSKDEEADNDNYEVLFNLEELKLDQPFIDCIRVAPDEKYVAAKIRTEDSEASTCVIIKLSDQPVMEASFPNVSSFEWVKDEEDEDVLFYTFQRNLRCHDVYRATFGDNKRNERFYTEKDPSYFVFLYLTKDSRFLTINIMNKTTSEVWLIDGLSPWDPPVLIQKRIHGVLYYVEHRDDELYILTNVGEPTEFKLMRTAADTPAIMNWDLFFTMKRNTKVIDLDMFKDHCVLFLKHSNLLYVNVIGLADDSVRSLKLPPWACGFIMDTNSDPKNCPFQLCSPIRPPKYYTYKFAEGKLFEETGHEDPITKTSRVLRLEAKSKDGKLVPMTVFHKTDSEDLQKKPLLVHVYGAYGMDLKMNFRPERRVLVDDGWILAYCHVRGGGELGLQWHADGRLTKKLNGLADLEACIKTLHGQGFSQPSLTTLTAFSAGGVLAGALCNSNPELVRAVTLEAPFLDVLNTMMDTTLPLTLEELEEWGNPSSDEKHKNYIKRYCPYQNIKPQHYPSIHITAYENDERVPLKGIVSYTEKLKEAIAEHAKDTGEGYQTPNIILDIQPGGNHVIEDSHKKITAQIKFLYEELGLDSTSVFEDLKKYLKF
CHT inh conf: CHT inhibitors, confirmation, cell-based, membrane potential dye, duplicate | AID 493221, 2011 | shares compounds with CHT inh | 2,400 compounds, 70% hits | CHT activity remaining % of control (hits give low values), % at 10 µM | CHT-expressing cells, choline membrane potential dye; LV-to-AA substituted CHT, HEK293 cells;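 active means choline transporter activity left, mean of duplicates at 10 µM, below buffer-only control mean minus 3 SD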;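 further: depolarization triggered by choline at its EC90 following an EC20 pre-addition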
HEK293 MPD ctr: membrane potential effects in parental HEK293, counter-screen for CHT inhibitor project, cell-based, membrane potential dye; choline response; active = decrease or increase beyond buffer ±3SD; 2,400 compounds, 4% hits; shares compounds with CHT inh; membrane potential ratio readout (active if shifted either direction beyond buffer ±3SD; no single direction) at 10 µM;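 further: parental cells lack the transporter so any hit is non-specific; ratio is peak minus trough fluorescence over baseline after EC90 choline challenge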
Large screens that a line does not name were inactive (follow-up assays come after a bar, where shown).

Cc1c(NC(=S)NC(=O)c2ccc(-c3ccc(Cl)cc3)o2)cccc1C(=O)O	CHT inh -8.8 | CHT inh conf 55% | HEK293 MPD ctr inactive
COc1ccc(-c2cn(CCC(=O)O)c(-c3ccncc3)n2)cc1	none (no result: AI-2 QS modul)
O=C(O)COc1ccc(Oc2ccccc2)cc1	none
CCC(C)c1ccc(NC(=O)c2cccnc2)cc1 (stereo unspecified)	none
CC(=O)c1cccc(NC(=O)c2ccc3c(c2)C(=O)N(Cc2cccnc2)C3=O)c1	none
O=C(O)CCc1ccc(-c2cccs2)n1NC(=O)c1ccc(Cl)cc1Cl	none
Cc1cccc(-c2nc(CN3CCCC(C(=O)NC4CCCCC4)C3)c(C)o2)c1 (stereo unspecified)	CHT inh -5.7 | CHT inh conf inactive | HEK293 MPD ctr inactive
Cc1nc2ccc(Br)cc2c2c1CC(CBr)O2 (stereo unspecified)	none (no result: ALR H2O2 inh)
COc1cc(C(CCN2CCCC(C)C2)c2c(OC)cc(OC)c3c(-c4ccccc4)cc(=O)oc23)cc(OC)c1OC (stereo unspecified)	CHT inh -8.68 (no result: ALR H2O2 inh) | CHT inh conf 22.1% | HEK293 MPD ctr inactive
O=C(c1ccccc1)N1N=C(c2ccccc2O)CC1c1ccccc1 (stereo unspecified)	none
Cc1oc(-c2cccs2)nc1CSCC(=O)NC1CC1	none (no result: ALR H2O2 inh)
O=C(Nc1ccc(S(=O)(=O)N2CCOCC2)cc1)c1ccc([N+](=O)[O-])cc1Cl	CHT inh -7.4 | CHT inh conf 31% | HEK293 MPD ctr inactive
COc1ccc(-c2csc(NCc3ccco3)n2)cc1C	none
N#Cc1c(NC(=O)CSc2ncn[nH]2)sc2c1CCCCC2	none
C=CCNC(=O)c1ccc(C2SCC(=O)N2Cc2ccccc2)cc1 (stereo unspecified)	CHT inh -7 | CHT inh conf 70% | HEK293 MPD ctr inactive
CN(Cc1ccccc1)c1nc(N)nc(Cl)c1C=O	CHT inh -5.5 (no result: ALR H2O2 inh) | CHT inh conf 33% | HEK293 MPD ctr inactive
COc1ccc(CN(C)C(=O)Cn2cnc3c(OCc4ccccc4)ncnc32)cc1OC	none (no result: AI-2 QS modul, ALR H2O2 inh, CHT PAM, CHT inh)
COc1ccccc1C(=O)OCC(=O)Nc1ccccc1OC(F)F	CHT inh -7.83 | CHT inh conf inactive | HEK293 MPD ctr inactive
C=CCN(CC=C)CC(O)CN(c1cc([N+](=O)[O-])ccc1OC)S(=O)(=O)c1ccccc1 (stereo unspecified)	none
OC(CNCC#Cc1ccccc1)c1ccccc1 (stereo unspecified)	CHT inh -6.8 | CHT inh conf 52% | HEK293 MPD ctr inactive
CCCCc1nc(NCCO)c(C#N)c2c1CCCC2	CHT inh -5.9 | CHT inh conf inactive | HEK293 MPD ctr inactive
CCOc1ccccc1N1CCN(S(=O)(=O)CC)CC1	none
O=C(Cc1ccccc1)N/N=C/c1ccc(-c2ccc([N+](=O)[O-])cc2)o1	none
CCOc1ccc(/C=c2\sc3nc(-c4ccco4)nn3c2=O)cc1OCC	none
Cc1occc1C(=O)NNS(=O)(=O)c1ccc(Cl)cc1	CHT inh -5.45 | CHT inh conf 27.2% | HEK293 MPD ctr inactive
Cc1ccc(C(=O)O)cc1N=Cc1cc(Br)cc(Br)c1O	CHT inh -6.17 | CHT inh conf 58.9% | HEK293 MPD ctr inactive
COc1ccc(-c2c3c(=O)n(C)c(=O)n(C)c3cn2-c2ccccc2)cc1	none
CC(=O)Nc1ccc(S(=O)(=O)N(C)CC(=O)OC2CCCCC2=O)cc1 (stereo unspecified)	none (no result: AI-2 QS modul, CHT PAM, CHT inh)
COc1cccc(-c2ncc3ccccc3c2COC(=O)CCC(=O)O)c1	none (no result: AI-2 QS modul, CHT PAM, CHT inh)
CC(C)(C)NC(=O)NC(=O)CN1CCN(c2cccc(Cl)c2)CC1	CHT inh -6.9 (no result: ALR H2O2 inh) | CHT inh conf 47% | HEK293 MPD ctr inactive
CCOc1ccc(S(=O)(=O)N2CCC(C(=O)NC3CCCC3)CC2)cc1	none
CN1CCN(C(=S)c2ccc(-c3cc(Cl)ccc3Cl)o2)CC1	CHT inh -9.7 (no result: ALR H2O2 inh) | CHT inh conf inactive | HEK293 MPD ctr inactive
COc1ccccc1C(=O)Nc1ccc(C(=O)c2ccccc2)cc1	CHT inh -6.5 | CHT inh conf inactive | HEK293 MPD ctr inactive
Cc1cc(/C=C2\NC(=S)N(C)C2=O)ccc1N1CCCC1	ALR H2O2 inh inconclusive
C=CCCO[C@@H]1O[C@@H](C)[C@H](O)C[C@H]1O	none (no result: AI-2 QS modul, CHT PAM, CHT inh)
CCc1nnc(NS(=O)(=O)c2ccc(NC(=O)COc3ccc4ccccc4c3)cc2)s1	CHT inh -5.83 | CHT inh conf inactive | HEK293 MPD ctr inactive
COc1ccc(OCCSCc2nnc(NC(=O)Nc3ccc(Cl)cc3)s2)cc1	none (no result: ALR H2O2 inh)
CN1CCN(C(=O)c2cnn(-c3ccccc3)c2NC(=O)c2ccc(Br)cc2)CC1	none (no result: ALR H2O2 inh)
Cc1ccc(NC(=O)COC(=O)CN2C(=O)COc3ccccc32)cc1	CHT inh -5 | CHT inh conf 43% | HEK293 MPD ctr inactive
Nc1ccc2oc(-c3ccc4nc[nH]c4c3)nc2c1	none (no result: ALR H2O2 inh)
Cc1cccc(NC2=C(NCCO)C(=O)c3ccccc3C2=O)c1	ALR H2O2 inh 99, CHT inh -7.7 | CHT inh conf 45% | HEK293 MPD ctr 2.5
C=CCc1ccc(O)c(-c2cc(CC=C)ccc2O)c1	ALR H2O2 inh inconclusive, CHT inh -9.9 | CHT inh conf 36% | HEK293 MPD ctr inactive
O=C(c1cc(COc2ccc(F)cc2Cl)on1)N1CCC(c2ccncc2)CC1	CHT inh -6.46 (no result: ALR H2O2 inh) | CHT inh conf 55.9% | HEK293 MPD ctr inactive
CCc1noc(C)c1C(=O)NNC(=O)COc1ccc(C)cc1	none (no result: AI-2 QS modul)
O=S(=O)(NCC(c1ccco1)N1CCN(c2ccccc2)CC1)c1ccc(F)cc1 (stereo unspecified)	none
Cc1csc(C(C#N)C(=O)c2cc3ccccc3o2)n1 (stereo unspecified)	CHT inh -5.26 | CHT inh conf 60.9% | HEK293 MPD ctr inactive
CCOC(=O)c1c(C)[nH]c(C(=O)NCCc2ccc(OC)c(OC)c2)c1C	none
Nc1nc(Cl)nc2c1ncn2[C@@H]1O[C@H](CO)[C@@H](O)[C@H]1O	AI-2 QS modul inconclusive, CHT inh -5.81 | CHT inh conf 39.2% | HEK293 MPD ctr inactive
O=C(Nc1cc(S(=O)(=O)N2CCOCC2)ccc1Cl)c1cc([N+](=O)[O-])ccc1Cl	none (no result: AI-2 QS modul, CHT PAM, CHT inh)
